In PubChem BioAssay:
Numbered stars: 1 amine (or outer) side, 2 acyl side, 3 side chain; on linkers, the order of the positions; unused ones are H or OH. Bridge positions count the residues as written; N and C are the ends. Square brackets hold non-standard residues; d marks the D form. Side chains are listed from the residue outwards. Peptide text beside a SMILES is read from it. * marks the point of attachment. ξ: configuration not given here. ΔAla(E,3-NHCONH2) = NC(=O)N/C=C(/N)C(=O)O; X1 = NC1=NCCC(C(N[*:1])C(=O)[*:2])N1; Heptanoyl(6-Me) = CC(C)CCCCC(=O)*; X2 = CCC(C)C(N)C1=NC(C(=O)*)CS1; ξβ3hOrn = NCCCC(N)CC(=O)*; Orn = NCCC[CH](N)C(=O)O; Dab = NCC[CH](N)C(=O)O; Dap = NC[CH](N)C(=O)O

experiment: viability loss with induced miR-34 in A549 – imaging, A549 dox-inducible miR-34, nuclei and caspase counts, primary screen (AID 1347080); settings: A549 miR-34 inducible, Hoechst nuclei count, 48 h; measured here: total cells with miR-34 induction; stronger effect = lower value; note: test concentration not given here

| SMILES | cell count |
| --- | --- |
| CCCCC(=O)O[C@]1(C(=O)CO)CCC2C3CCC4=CC(=O)CC[C@]4(C)C3[C@@H](O)C[C@@]21C (stereo not given in full) | 7620 |
| CCCCC/C=C/CCC(=O)N[C@H]1[C@H](Oc2c3cc4cc2Oc2ccc(cc2Cl)[C@@H](O[C@@H]2O[C@H](CO)[C@@H](O)[C@H](O)[C@H]2NC(C)=O)[C@@H]2NC(=O)[C@H](NC(=O)[C@@H]4NC(=O)[C@H]4NC(=O)C(Cc5ccc(c(Cl)c5)O3)NC(=O)[C@H](N)c3ccc(O)c(c3)Oc3cc(O)cc4c3)c3ccc(O)c(c3)-c3c(OC4O[C@H](CO)[C@@H](O)[C@H](O)[C@@H]4O)cc(O)cc3[C@@H](C(=O)O)NC2=O)O[C@H](CO)[C@@H](O)[C@@H]1O (stereo not given in full) | 12100 |
| CC(C)(C)NCC(O)COc1cccc2c1CCCC2=O (stereo not given) | 11300 |
| CC(C)CCCC(C)[C@H]1CCC2C3CC=C4C[C@@H](O)CC[C@]4(C)C3CC[C@@]21C (stereo not given in full) | 12300 |
| CCC(=O)OCC(=O)[C@@]1(OC(=O)CC)[C@@H](C)CC2C3CCC4=CC(=O)C=C[C@]4(C)C3(F)[C@@H](O)C[C@@]21C (stereo not given in full) | 7780 |
| CC(=O)Nc1ccc(S(=O)(=O)Nc2onc(C)c2C)cc1 | 11800 |
| CO/N=C(\C(=O)NC1C(=O)N2C(C(=O)OCOC(=O)C(C)(C)C)=C(/C=C\c3scnc3C)CSC12)c1csc(N)n1 (stereo not given) | 11600 |
| CC1C/C=C/C=C/C=C/C=C/C(O[C@@H]2O[C@H](C)[C@@H](O)[C@H](N)[C@@H]2O)CC2OC(O)(CC(O)CC3OC3/C=C/C(=O)O1)CC(O)C2C(=O)O (stereo not given in full) | 11800 |
| C[C@]12CCC(=O)C=C1C=CC1C2CC[C@@]2(C)C1CC[C@@]21CCC(=O)O1 (stereo not given in full) | 11200 |
| CC(C)c1c(C(=O)c2ccccc2)c(-c2ccccc2)c(-c2ccc(F)cc2)n1CC[C@@H](O)C[C@@H](O)CC(=O)O | 9140 |
| CC(CCC(=O)O)[C@H]1CCC2C3C(=O)C[C@@H]4CC(=O)CC[C@]4(C)C3CC(=O)[C@@]21C (stereo not given in full) | 11900 |
| CC(=O)Nc1cc2ccccc2oc1=O | 8640 |
| CCCCCCCCCCC[C@@H](C[C@H]1OC(=O)[C@H]1CCCCCC)OC(=O)[C@@H](CC(C)C)NC=O | 11500 |
| CC(=O)OCC(=O)[C@@]12OC(C)(C)O[C@@H]1CC1C3C[C@H](F)C4=CC(=O)C=C[C@]4(C)[C@@]3(F)[C@@H](O)C[C@@]12C (stereo not given in full) | 6960 |
| CC[C@@H]1OC(=O)C[C@@H](O)[C@H](C)[C@@H](O[C@@H]2O[C@H](C)[C@@H](O)[C@H](N(C)C)[C@H]2O)[C@@H](CCN2C[C@H](C)C[C@H](C)C2)C[C@@H](C)C(=O)/C=C/C(C)=C\[C@@H]1CO[C@@H]1O[C@H](C)[C@@H](O)[C@@H](OC)[C@H]1OC | 12100 |
| O=C(OC[C@H]1O[C@H](OC(=O)c2cc(O)c(O)c(OC(=O)c3cc(O)c(O)c(O)c3)c2)[C@H](OC(=O)c2cc(O)c(O)c(OC(=O)c3cc(O)c(O)c(O)c3)c2)[C@@H](OC(=O)c2cc(O)c(O)c(OC(=O)c3cc(O)c(O)c(O)c3)c2)[C@@H]1OC(=O)c1cc(O)c(O)c(OC(=O)c2cc(O)c(O)c(O)c2)c1)c1cc(O)c(O)c(OC(=O)c2cc(O)c(O)c(O)c2)c1 | 4260 |
| CC(C)C1CCC(C(=O)N[C@@H](Cc2ccccc2)C(=O)O)CC1 (stereo not given in full) | 11100 |
| CCC(C)C(=O)O[C@H]1C[C@H](O)C=C2C=C[C@H](C)[C@H](CC[C@@H](O)C[C@@H](O)CC(=O)O)C21 (stereo not given in full) | 11700 |
| CCC(C)C1NC(=O)C(CCN)NC(=O)C(NC(=O)C(CCN)NC(=O)C(NC(=O)C(CCN)NC(=O)CCCCC(C)C)C(C)O)CCNC(=O)C(C(C)O)NC(=O)C(CCN)NC(=O)C(CCN)NC(=O)C(C(C)CC)NC1=O (stereo not given) ({Heptanoyl(6-Me)}-[Dab]T[Dab][Dab][Dab]II[Dab][Dab]T; lactam 4-C; configuration not given here) | 12400 |
| CC1=C(C(=O)O)N2C(=O)[C@@H](NC(=O)[C@H](N)C3=CCC=CC3)C2SC1 (stereo not given in full) | 11000 |

| SMILES | cell count |
| --- | --- |
| OC[C@@H](O)C(O[C@@H]1O[C@H](CO)[C@H](O)[C@H](O)[C@H]1O)[C@H](O)[C@@H](O)CO (stereo not given in full) | 11300 |
| NCCCC(N)CC(=O)NCC1NC(=O)C(CO)NC(=O)C(N)CNC(=O)C(C2CCN=C(N)N2)NC(=O)/C(=C\NC(N)=O)NC1=O (stereo not drawn) (H-[Dap]S[Dap](ξβ3hOrn)[ΔAla(E,3-NHCONH2)][X1]; lactam 1-C; configuration not given here) | 11300 |
| COCC1=C(C(=O)OC(C)OC(=O)OC(C)C)N2C(=O)[C@@H](NC(=O)/C(=N/OC)c3csc(N)n3)[C@H]2SC1 (stereo not given in full) | 12100 |
| C#C[C@]1(OC(C)=O)CCC2C3CCC4=C/C(=N/O)CCC4C3CC[C@@]21CC (stereo not given in full) | 11600 |
| CCC(C)C(N)C1=NC(C(=O)NC(CC(C)C)C(=O)NC(CCC(=O)O)C(=O)NC(C(=O)NCCCCC2NC(=O)C(CC(N)=O)NC(=O)C(CC(=O)O)NC(=O)C(Cc3cnc[nH]3)NC(=O)C(Cc3ccccc3)NC(=O)C(C(C)CC)NC(=O)C(CCCN)NC2=O)C(C)CC)CS1 (stereo not drawn) (cyclo(DNK([Ile-Glu-Leu-X2])[Orn]IFH); configuration not given here) | 10300 |
| C[N+](C)(C)CCOP(=O)([O-])OP(=O)(O)OC[C@H]1OC(n2ccc(N)nc2=O)[C@H](O)[C@@H]1O (stereo not given in full) | 12600 |
| CCN[C@@H]1C[C@H](N)[C@@H](O[C@H]2OC(CN)=CC[C@H]2N)[C@H](O)[C@H]1OC1OC[C@](C)(O)[C@H](NC)[C@H]1O (stereo not given in full) | 8580 |
| C[C@]12C=CC(=O)C=C1CCC1C2[C@@H](O)C[C@@]2(C)C1CC[C@]2(O)C(=O)COC(=O)CCC(=O)O (stereo not given in full) | 7880 |
| O=C(N[C@@H](CO)[C@H](O)c1ccc([N+](=O)[O-])cc1)C(Cl)Cl | 11600 |
| N[C@H](Cc1cc(I)c(Oc2ccc(O)c(I)c2)c(I)c1)C(=O)O | 11400 |
| NC(Cc1c[nH]c2ccccc12)C(=O)O (stereo not given) | 11800 |
| O=C(O)C1=C(CSc2nnnn2CS(=O)(=O)O)CS[C@@H]2C(NC(=O)[C@H](O)c3ccccc3)C(=O)N12 (stereo not given in full) | 10700 |
| O=C1O[C@H](C(O)CO)C(O)=C1O (stereo not given in full) | 12000 |
| CC1=C(C(=O)O)N2C(=O)[C@@H](NC(=O)C(N)c3ccc(O)cc3)[C@H]2SC1 (stereo not given in full) | 12000 |
| C=C1CC[C@H](O)C/C1=C/C=C1\CCCC2(C)C1CCC2C(C)CCCC(C)C (stereo not given in full) | 11700 |
| CC(=O)c1cc2ccccc2oc1=O | 8970 |
| CCc1cc(Cl)c(OC)c(C(=O)NCC2CCCN2CC)c1O (stereo not given) | 7250 |
| OC[C@H]1OC([S-])[C@H](O)[C@@H](O)[C@@H]1O.[Au+] (stereo not given in full) | 9290 |
| CC(C)(O/N=C(\C(=O)N[C@@H]1C(=O)N2C(C(=O)[O-])=C(C[n+]3ccccc3)CSC12)c1csc(N)n1)C(=O)O (stereo not given in full) | 12200 |
| C[C@H]1O[C@@H](O[C@H]2[C@@H](O)C[C@H](O[C@H]3[C@@H](O)C[C@H](O[C@H]4CC[C@]5(C)C6CC[C@]7(C)[C@@H](C8=CC(=O)OC8)CC[C@]7(O)C6CC[C@@H]5C4)O[C@@H]3C)O[C@@H]2C)C[C@H](O)[C@@H]1O (stereo not given in full) | 190 |
